target: ZNF721 DBD1 (Homo sapiens, UniProt Q8TF20-2 29-461); assay: HT-SELEX; 20 mM HEPES pH 7, 140 mM KCl, 5 mM NaCl, 1 mM K2HPO4, 2 mM MgSO4, 100 uM EGTA, ZnSO4, 0.1% Tween20; room temperature, 1 h; high values mean tight binding; conditions: protein: ivt; tags: eGFP (N-terminal); dsDNA, one strand shown
Outline: (§1)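 The binding signal is a relative k-mer count in selected reads, and higher values mean tighter binding. To obtain these reads, bead-bound tagged transcription factor (full-length or DNA-binding-domain fragment, produced in HEK293 lysate or cell-free extract) was mixed with a randomized 40-base DNA library for 1 h at room temperature in low-stringency HEPES/KCl buffer with Tween20. Bound DNA was recovered by washing and heat elution, PCR-amplified through successive cycles and sequenced on Illumina (~3 million 60 bp reads per sample).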

ZNF721 DBD1, sequence (Q8TF20 17-449): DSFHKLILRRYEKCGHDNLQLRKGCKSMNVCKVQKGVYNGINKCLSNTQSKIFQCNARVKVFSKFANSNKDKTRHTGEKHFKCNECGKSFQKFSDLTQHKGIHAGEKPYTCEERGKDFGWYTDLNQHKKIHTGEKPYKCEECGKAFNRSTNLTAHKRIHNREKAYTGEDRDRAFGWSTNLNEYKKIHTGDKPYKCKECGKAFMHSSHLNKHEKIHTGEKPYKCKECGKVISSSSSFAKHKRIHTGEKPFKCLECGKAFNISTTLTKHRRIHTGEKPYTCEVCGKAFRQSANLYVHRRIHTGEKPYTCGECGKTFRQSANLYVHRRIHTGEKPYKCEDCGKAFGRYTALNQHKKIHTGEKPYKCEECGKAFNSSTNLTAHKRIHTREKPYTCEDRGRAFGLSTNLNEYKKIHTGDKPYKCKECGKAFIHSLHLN

Sequence | binding signal [relative 10-mer count]
CCCCAACCAC | 0.00665
CCACGCCACC | 0.00353
CCCCCGCTCC | 0.0033
CACCCCCCAC | 0.0103
CGAAAAAACA | 0.0022
GCCCACCCCA | 0.00505
CACCCTCCAC | 0.0056
CCACCATCCC | 0.0055
CCCTGCCCCC | 0.00642
ACCCACACCC | 0.00527
ACACCACCCC | 0.00394
ACCCCACCCT | 0.005
CCTCCCTCCC | 0.00931
AGCCCCACCC | 0.00312
AAAAAAGCAG | 0.0227
AAAAAAAGCT | 0.169
CCCCCGTCCC | 0.00642
CCCTCCACCC | 0.0139
GCCCCACCCA | 0.00404
ACCCCCCCCC | 0.00362

Sequence | binding signal [relative 10-mer count]
GCCCCCCTCC | 0.00527
AAGCAGCGTA | 0.00124
CCCCCTCCGC | 0.00725
GCTTTTTTCA | 0.076
GCCCCCACCC | 0.0083
CCCGCCACCC | 0.0125
ATGGGGTGGG | 0.00477
CCACCACCCG | 0.00564
CGCCACCACC | 0.00468
CCACACCCCC | 0.00738
AAAGAAGCGT | 0.0739
CCACCCTCCC | 0.0111
CCCCGCCCCG | 0.00486
ACCCTCCCCC | 0.00766
AGGGGTGGTG | 0.00532
CACCTCCCCC | 0.00798
CGGAAAAAAG | 0.023
AAAAAGGCAT | 0.00266
CCACCGCCAC | 0.00394
CCACCCCCCA | 0.0103

target: ZNF721 DBD2 (Homo sapiens, UniProt Q8TF20-2 395-923); assay: as above; conditions: protein: ivt; tags: eGFP (N-terminal); dsDNA, one strand shown
Sequence (Q8TF20 383-911): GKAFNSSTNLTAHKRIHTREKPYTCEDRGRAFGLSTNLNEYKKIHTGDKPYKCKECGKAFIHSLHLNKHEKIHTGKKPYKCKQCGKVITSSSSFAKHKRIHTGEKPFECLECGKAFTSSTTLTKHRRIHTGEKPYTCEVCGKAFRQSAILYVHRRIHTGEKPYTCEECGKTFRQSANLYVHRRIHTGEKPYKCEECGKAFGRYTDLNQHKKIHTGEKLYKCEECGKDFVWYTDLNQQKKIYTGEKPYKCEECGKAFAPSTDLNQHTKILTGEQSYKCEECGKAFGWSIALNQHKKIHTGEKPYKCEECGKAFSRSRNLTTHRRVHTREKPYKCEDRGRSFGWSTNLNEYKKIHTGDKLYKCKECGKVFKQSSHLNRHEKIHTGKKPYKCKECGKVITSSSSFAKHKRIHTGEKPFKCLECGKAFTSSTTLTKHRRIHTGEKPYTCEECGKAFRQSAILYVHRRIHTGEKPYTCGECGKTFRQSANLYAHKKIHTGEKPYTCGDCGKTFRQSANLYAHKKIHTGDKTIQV
Outline: as §1

Sequence | binding signal [relative 10-mer count]
CCCCAACCAC | 0.00515
CCACGCCACC | 0.00443
CCCCCGCTCC | 0.00144
CACCCCCCAC | 0.00527
CGAAAAAACA | 0.161
GCCCACCCCA | 0.00971
CACCCTCCAC | 0.00587
CCACCATCCC | 0.00443
CCCTGCCCCC | 0.00264
ACCCACACCC | 0.00527
ACACCACCCC | 0.00276
ACCCCACCCT | 0.00372
CCTCCCTCCC | 0.00479
AGCCCCACCC | 0.00959
AAAAAAGCAG | 0.588
AAAAAAAGCT | 0.00923
CCCCCGTCCC | 0.00252
CCCTCCACCC | 0.00731
GCCCCACCCA | 0.00515
ACCCCCCCCC | 0.0018

Sequence | binding signal [relative 10-mer count]
GCCCCCCTCC | 0.00264
AAGCAGCGTA | 0.201
CCCCCTCCGC | 0.00372
GCTTTTTTCA | 0.0334
GCCCCCACCC | 0.00407
CCCGCCACCC | 0.00252
ATGGGGTGGG | 0.00551
CCACCACCCG | 0.00467
CGCCACCACC | 0.00384
CCACACCCCC | 0.00276
AAAGAAGCGT | 0.00348
CCACCCTCCC | 0.00467
CCCCGCCCCG | 0.00348
ACCCTCCCCC | 0.00575
AGGGGTGGTG | 0.00407
CACCTCCCCC | 0.00443
CGGAAAAAAG | 0.0288
AAAAAGGCAT | 0.155
CCACCGCCAC | 0.00599
CCACCCCCCA | 0.00443

— article PMC13541613, “GHT-SELEX demonstrates unexpectedly high intrinsic sequence specificity and complex DNA binding of many human transcription factors”
